The values that follow come from ChEMBL document CHEMBL4513216, “Probing the Open Global Health Chemical Diversity Library for Multistage-Active Starting Points for Next-Generation Antimalarials” (ACS Infect Dis, 2020).

About 2,100 (3.2%) of roughly 65,000 compounds showed an effect of 50% or more. The median lay at about -52%. The list comes from a sample in which strong results are over-represented; it also holds similar structures and randomly drawn compounds.

The subject of the experiment is Plasmodium falciparum. The experiment is described as follows: Screen against P. falciparum Asexual Blood Stage (ABS), at 5uM. The settings on record: tested at 5 uM. Type of experiment: functional, Dd2.
`Cc1nc(-c2ccc(F)c(F)c2)cc(C2CCNCC2)n1`: the INHIBITION is reported as 84.1%.
To `O=C1C[C@H]2[C@@H](CCN2Cc2ccccn2)N1CCN1CCOCC1` belongs 27.7%.
For `COCCN1CC[C@@H]2CN(Cc3cccnc3OC)C[C@@H]2C1`, the INHIBITION is -68%.
To `CCc1nnc(CN(C)C(=O)CN2CC(c3ccccc3)CC2=O)o1` (stereo not given) belongs -112%.
To `Cc1n[nH]c2c1C(c1ccsc1)SCC(=O)N2` (stereo not given) belongs -110%.
To `Cc1cnc(NCCc2c[nH]cn2)nc1-c1ccnn1C` belongs -84%.
Consider `COCCN1CCO[C@H]2CCN(C(=O)c3ccnnc3)CC[C@@H]21`, for which the INHIBITION was -39.1%.
To `CC(Cc1cccc(F)c1)NCc1cnc(N2CCN(C)CC2)nc1` (stereo not given) belongs 67.6%; to `Cc1cc(CN2C[C@@H]3COC[C@]3(CNC(=O)c3ccco3)C2)no1`, -65.1%.
To `Cc1ccc([C@]2(O)CC[C@H]3CN(Cc4cc(C)c(O)c(C)c4)C[C@H]32)nc1` belongs 74.6%.
With `CN(C)C(=O)CN1C[C@H]2CC[C@@H](C1)N(Cc1c(Cl)cncc1Cl)C2`, the INHIBITION is given as -33.6%.
For the molecule `Cc1noc(C)c1CN1CCOCC12CCN(c1nccs1)CC2`, the INHIBITION was -91.6%.
To `CC1(C)C(C(=O)NCCC2CN(Cc3c[nH]cn3)CCO2)C1(C)C` (stereo not given) belongs -64.7%.
To `CCCc1nc(N(C)CCN2CCCCCC2)c2cnn(C)c2n1` belongs 92.9%; to `O=C(Nc1ccc(F)cc1)N1CCC(CO)(Nc2ccccc2)CC1`, -40.85%.
For the molecule `Cc1nc(CN2CCC23CCN(C(=O)c2ccncc2)CC3)cs1`, the INHIBITION stood at 2.76%.
To `Cc1nc[nH]c1CN(Cc1ccccc1)Cc1nccs1` belongs 75.7%; to `CCc1[nH]c2c(CNc3nccc(N)n3)cc(F)cc2c1C`, 85.6%; to `NC(=O)N1C[C@H]2CN(Cc3nccs3)C[C@H]2C1`, -12%.
To `Cc1nc(C)c(CC(=O)N2CCN(CC(C)C)CC2)c(=O)[nH]1` belongs -137%.
In the case of `COc1ccc(CNCc2ccnc(N3CCCC3)c2)c(OC)c1`, the INHIBITION was found to be 73.6%.
To `FC(F)CN1CCOC(Cn2cccn2)C1` (stereo not given) belongs -69.4%; to `COc1cccc([C@@H]2CCN(Cc3cn(C)c4ccccc34)C[C@H]2O)c1`, 78%; to `Cc1cccc(CN2C(=O)C[C@H]3[C@@H]2CCN3Cc2ccccn2)n1`, -22.5%.
In the case of `COc1cccc(C2SCC(=O)Nc3n[nH]cc32)c1OC(C)C` (stereo not given), the INHIBITION is -75.3%.
To `CCc1c(C)sc2ncnc(N3CC[C@@H](N4CCC(O)CC4)[C@H](O)C3)c12` belongs 75.5%.
Regarding `CCCOc1cc(Cl)c(CN2CCNC(C(=O)NC3CC3)C2)cc1OC` (stereo not given), the INHIBITION was 75.4%.
For `Cn1cc(CN2CCCC(CCc3ccccc3C(F)(F)F)C2)cn1` (stereo not given), the INHIBITION was 87.9%.
To `O=C1N(Cc2cccnc2)CCC12CCCNC2` (stereo not given) belongs -85.5%; to `CC(C)=CCN1C[C@@H]2CC[C@H]1CN(C(=O)CSc1ccncc1)C2`, -26.7%; to `O=C(c1csc(-c2ncccn2)n1)N1CCN2CCCCC2C1` (stereo not given), -32.7%.
As to `CO[C@@H]1CCN(S(=O)(=O)N(C)C)[C@@H]2CN(Cc3ccncc3)C[C@@H]21`, the INHIBITION is reported as -53.3%.
To `CC(C)N1CCO[C@H]2CN(C(=O)c3ccccn3)C[C@H]21` belongs -46.1%; to `COc1ccc2c(c1)c(C(=O)Nc1nnn[nH]1)cn2C(C)C`, -11.6%.
`CCc1nc(-c2ccc(C(=O)N3CCC4(CC3)OCCO4)cc2)no1`: the INHIBITION is recorded as -52.5%.
Regarding `Cn1nc(-c2cccs2)cc1[C@H]1CN2CC[C@H]1C[C@@H]2CNS(C)(=O)=O`, the INHIBITION is -60.1%.
To `CC(C)S(=O)(=O)N1C[C@@H](c2ccccc2)[C@H]2[C@H]1CCCCCN2C` belongs 20.4%.
Regarding `CC(C)CCN1CCC2(CNS(=O)(=O)c3cccnc3O2)C1` (stereo not given), the INHIBITION is -5.49%.
To `CN(C)C(=O)CN1CCN(c2ncccn2)[C@@H]2CS(=O)(=O)C[C@@H]21` belongs -100%; to `Cc1cc(CN2C[C@H]3CCC[C@@]3(COCc3csc(C)n3)C2)no1`, 14.2%.
To `CCN(CC1CN(Cc2nc(C3CC3)no2)CCO1)c1cccnn1` (stereo not given) belongs 73.3%; to `CCC(C)N(Cc1ccc(C)cc1)Cc1c[nH]c(C)n1` (stereo not given), 77.5%.
Take `O=C(Cc1ccccc1)N1C[C@@H]2OCCN(CC3CCCO3)[C@@H]2C1` (stereo not given in full): the INHIBITION is given as -34.5%.
With `O=C(C1CCCCC1)N1C[C@H]2CNC[C@H]2C1`, the INHIBITION was 44.5%.
In the case of `COc1cc(CNCC(O)c2cccc(F)c2)cc2c1OCO2` (stereo not given), the INHIBITION is on record as 92.4%.
To `CCc1ncc(C(=O)N2CC[C@H]3CC[C@@H](C2)N3C)cn1` belongs -3.55%; to `Cc1ncc(CNCCO)c2cc(C(=O)c3ccc(Br)cc3)oc12`, 89.3%; to `OCCN1CCC(CNCc2ccc(Br)cc2)CC1`, 86.7%.
On to `CN(CCCOc1ccccc1)C(=O)c1csc(-c2nnc[nH]2)n1`, for which the INHIBITION is reported as 77.1%.
To `O=C1CSC(c2ccc(O)c(Cl)c2)c2c(n(C3CCOCC3)[nH]c2=O)N1` (stereo not given) belongs -57.7%.
Turning to `CN(C)Cc1cncc2c1CCN(CC(=O)N(C)C)C2`, the INHIBITION was -114%.
To `CC(C)CCC(=O)N1C[C@H]2CCN[C@H]2C1` belongs -114%; to `CC(Cc1ccccc1Br)NC(=O)CCS(C)(=O)=O` (stereo not given), -38.5%.
`O=S1(=O)NCC2(CCN(Cc3ccc(Cl)s3)C2)Oc2ncccc21` (stereo not given): the INHIBITION is -56.7%.
To `c1ccc(Oc2nccc3occc23)c(CN2CCCCC2)c1` belongs 72.9%.
To `CNC(=O)[C@H]1C[C@@H]2CN(Cc3cccnc3OC)C[C@@H]2N1C(C)C` belongs 21.8%; to `CNC(=O)[C@@H]1C[C@H]2CN(c3ncccn3)C[C@H]2N1C(C)C`, -98%.
To `O=C(Cc1ccncc1)N1C[C@@H]2CC[C@H]1CN(Cc1cccnc1)C2` belongs 10.9%.
For `CCOCC(=O)NC(C)Cc1ccccc1Br` (stereo not given), the INHIBITION is given as -68.7%.
Turning to `CCN1CC2(CC1=O)CN(Cc1ccccn1)CCN(C(C)=O)C2` (stereo not given), the INHIBITION is -40.2%.
To `COc1ccc(F)cc1C(=O)C1CCCN(Cc2cnc(C)s2)C1` (stereo not given) belongs -29%.
To `CC(C)Nc1nc2c(c(NC3CC3)n1)CN(C(=O)Cc1ccsc1)CC2` belongs 75.6%.
For the molecule `Cc1noc(C)c1CN1C[C@@H](OCC(=O)N(C)C)[C@H]2OCCC[C@H]21`, the INHIBITION is on record as -76.4%.
On to `c1cc(CN2CCO[C@H]3[C@H](OCCN4CCCC4)CC[C@@H]32)ccn1`, for which the INHIBITION is on record as -53.4%.
To `CC(NCCc1nccn1Cc1ccccc1)c1cccs1` (stereo not given) belongs 86.8%.
